This is a sample that favours compounds with a hit; in the whole collection about 10% have one here.
Six1-Eya2 inh: blocks human Six1 binding to Eya2; AlphaScreen GST-Six1/His-Eya2 binding, biochemical; stronger effect = lower value; activity change, % (concentration not given with the values); 360,000 compounds, 0.56% hits; AID 651725; in the data active means activity change below about -65%; inconclusive means mostly about -30% to -63%; further: on the % scale 0 is the no-effect control and ±100 the full control effect
Target sequence (O00167 whole entry, looked up): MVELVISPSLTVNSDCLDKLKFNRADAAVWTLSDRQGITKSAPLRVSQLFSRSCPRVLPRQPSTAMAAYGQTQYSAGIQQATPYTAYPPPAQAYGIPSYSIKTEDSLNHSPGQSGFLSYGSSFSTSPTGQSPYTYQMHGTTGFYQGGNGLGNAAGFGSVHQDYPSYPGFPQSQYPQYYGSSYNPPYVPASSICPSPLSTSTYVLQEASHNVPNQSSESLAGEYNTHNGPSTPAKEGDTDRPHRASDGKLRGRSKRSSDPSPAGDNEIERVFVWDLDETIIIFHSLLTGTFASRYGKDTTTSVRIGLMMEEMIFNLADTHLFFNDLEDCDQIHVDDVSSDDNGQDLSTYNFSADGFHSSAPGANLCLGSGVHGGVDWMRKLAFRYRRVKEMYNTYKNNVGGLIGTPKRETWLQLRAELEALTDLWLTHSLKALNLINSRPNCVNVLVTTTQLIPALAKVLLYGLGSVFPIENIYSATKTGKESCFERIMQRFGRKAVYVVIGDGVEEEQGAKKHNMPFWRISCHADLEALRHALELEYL
Target sequence (Q15475 whole entry, looked up): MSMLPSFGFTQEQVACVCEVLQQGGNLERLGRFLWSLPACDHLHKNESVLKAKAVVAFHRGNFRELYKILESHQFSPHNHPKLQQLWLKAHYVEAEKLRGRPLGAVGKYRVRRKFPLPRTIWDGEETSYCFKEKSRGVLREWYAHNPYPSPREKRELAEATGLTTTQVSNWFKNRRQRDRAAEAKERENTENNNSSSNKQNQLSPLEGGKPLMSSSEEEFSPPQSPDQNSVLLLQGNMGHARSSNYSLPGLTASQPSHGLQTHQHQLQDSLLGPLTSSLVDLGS
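GST-Six1 + His-Eya2 (5X stock: 250/500 nM); Tris pH 8.0, 300 mM NaCl, 0.05% BSA, 0.02% Tween 20; GSH donor/Ni acceptor beads; 1 h 37 °C dark; AlphaScreen readout.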
JMJD2A Tudor inh: JMJD2A Tudor domain (human) inhibition. Potency, µM (top dose mostly 114 µM), for the others: top-dose activity change, negative = inhibition, hits mostly inhibitors. O75164. AlphaScreen JMJD2A-Tudor / H3K4me3 peptide binding. 390,000 compounds, 4.4% hits; further: potency means the concentration at half of the fitted maximal effect; on the % scale 0 is the no-effect control and ±100 the full control effect; nearly all actives have a fitted effect of over 50% in size
G9a inh: G9a (human) methyltransferase inhibition. Q96KQ7. 350,000 compounds, 8.8% hits. AID 504332. G9a H3K9 monomethylation, AlphaScreen, 2 h. Potency, µM (top dose mostly 102 µM), without a hit: top-dose activity, negative = inhibition, hits mostly inhibitors; further: potency means the concentration at half of the fitted maximal effect; on the % scale 0 is the no-effect control and ±100 the full control effect; nearly all actives have a fitted effect of over 75% in size
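G9a (20 nM) preincubated 15 min RT with compounds, then 500 nM biotinylated H3K9 peptide and 20 uM SAM added; 2 h RT reaction. Monomethyl-H3K9 product detected by AlphaScreen with anti-H3K9me1 antibody, streptavidin donor and anti-rabbit IgG acceptor beads.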
HP1b chromo inh: HP1-beta chromodomain-methylated histone interaction inhibition | P83916 | AlphaScreen HP1-beta / biotin-H3K9me3 peptide binding | Potency, µM (highest dose often 114 µM), inactives show at the highest dose activity change, negative = inhibition, usual class: inhibitors | 390,000 compounds, 0.56% hits | AID 540317; further: potency means the concentration at half of the fitted maximal effect; nearly all actives have a fitted effect of over 70% in size
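HP1-beta protein (50 nM final) preincubated 30 min at room temperature with biotinylated H3(1-18)K9me3 peptide (50 nM) in PBS pH 7.4, 0.01% Tween-20, then compound added for 30 min. AlphaScreen streptavidin donor/nickel chelate acceptor beads (10 ug/mL final), 30 min dark, luminescence read.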
BAZ2B block: inhibitors of human BAZ2B bromodomain | Q9UIF8 | AlphaScreen BAZ2B-H3K14Ac peptide displacement | Potency, µM (doses to about 114 µM), for the others: at the top dose activity change, negative = inhibition, usual class: inhibitors | 360,000 compounds, 4.4% hits | AID 504333; further: potency means the concentration at half of the fitted maximal effect; on the % scale 0 is the no-effect control and ±100 the full control effect; nearly all actives have a fitted effect of over 60% in size
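Inhibition is scored as reduced AlphaScreen emission. The BAZ2B/b-H3(5-23)K14Ac complex (50 nM each) in PBS pH 7.4, 0.01% Tween-20 meets compound (up to 110 uM) for 30 min at RT before bead addition.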
CtBP-E1A inh: inhibitors of CtBP/E1A interaction; AlphaScreen GST-E1A/His-CtBP binding, 1536-well; stronger effect = lower value; 340,000 compounds, 0.49% hits; activity change, % (no concentration beside the values); AID 651724; in the data active means activity change below about -65%; inconclusive means mostly about -30% to -63%; further: on the % scale 0 is the no-effect control and ±100 the full control effect
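In 5 uL wells, 23 nL compound meets equimolar GST-E1A and His-CtBP (5X stock 125 nM each) for 2 h, 37 °C. Beads (5X, 50 ug/mL) then 1 h, 37 °C, dark.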
The depositor's hits bear a star; [ ] = another dose, or the depositor's remark. Unless noted, the call rests on the fitted dose curve; in most records, active means well fitted inhibition curve with a large enough effect; inconclusive means small, poorly fitted or top-dose-only effect; inactive means no such curve, though single readings can be large or run the other way.

`CC(C)(C)c1cc(/C=N/NC(=O)C[n+]2ccccc2)cc(C(C)(C)C)c1O` gave Six1-Eya2 inh -3.7, JMJD2A Tudor inh 56.2µM*, G9a inh -50.7%, HP1b chromo inh 48.4%, BAZ2B block 50.1µM* and CtBP-E1A inh -11.8.
`O=c1cc(NCCc2ccccc2)c2ccccc2o1` gave Six1-Eya2 inh 8.8, JMJD2A Tudor inh 50.1µM*, G9a inh 2.5%, HP1b chromo inh 4.6%, BAZ2B block 1.5% and CtBP-E1A inh 1.6.
CCOC(=O)c1[nH]c(C)c(C(=O)NCc2cccnc2)c1C was read as Six1-Eya2 inh -3.4, JMJD2A Tudor inh -15.7%, G9a inh 35.5µM*, HP1b chromo inh 50.2%, BAZ2B block 12.8% and CtBP-E1A inh 5.3.
`C=C(C)C(=O)Nc1cccc(C2=NOC3(C2)C[C@@H](C(N)=O)N(C(=O)c2cc([N+](=O)[O-])cc([N+](=O)[O-])c2)C3)c1` (some centres not stated) gave Six1-Eya2 inh -21.6, JMJD2A Tudor inh 28.2µM*, G9a inh inconclusive, HP1b chromo inh 20µM*, BAZ2B block 28.2µM* and CtBP-E1A inh 0.8.
`O=C(NNC(=O)C1CC(c2cccs2)=NO1)NC1CCCCC1` (configuration not stated) gave Six1-Eya2 inh 8.4, JMJD2A Tudor inh 6.7%, G9a inh 2.4%[59 µM], HP1b chromo inh 49.4%, BAZ2B block -26.1% and CtBP-E1A inh 3.9.
For N#Cc1ccc(NC(=O)COC(=O)CCc2nc3ccccc3c(=O)[nH]2)cc1 the results were Six1-Eya2 inh 5.0, JMJD2A Tudor inh 0.0%, G9a inh 50.1µM*, HP1b chromo inh 19.9%, BAZ2B block 3.0% and CtBP-E1A inh -4.2.
COc1ccc(OC)c(C(=O)CSc2nc3ncccc3[nH]2)c1 was read as Six1-Eya2 inh -14.1, JMJD2A Tudor inh 3.9%[57.1 µM], G9a inh 50.1µM*, HP1b chromo inh 10.5%, BAZ2B block -33.5% and CtBP-E1A inh -12.7.
For Cc1ccc(-n2c(Cn3ncc4ccccc4c3=O)n[nH]c2=S)cc1 the results were Six1-Eya2 inh 0.8, JMJD2A Tudor inh 8.91µM*, G9a inh 7.94µM*, HP1b chromo inh 39.0%, BAZ2B block inconclusive and CtBP-E1A inh 3.8.
Screening Cc1ccc(NCCCn2ccc(NC(=O)OCc3ccccc3)nc2=O)cc1C returned Six1-Eya2 inh inconclusive, JMJD2A Tudor inh 56.2µM*, HP1b chromo inh inconclusive and CtBP-E1A inh -19.8.
`CCCCCCC(=O)N(O)C1CC(=O)N(c2ccc(F)cc2)C1=O` (configuration not stated) gave Six1-Eya2 inh 0.5, JMJD2A Tudor inh 50.1µM*, HP1b chromo inh 35.5µM*, BAZ2B block -8.1% and CtBP-E1A inh 3.0.
Screening COc1ccccc1CNC(=O)CS(=O)(=O)c1ccc(C)cc1 returned Six1-Eya2 inh 2.8, JMJD2A Tudor inh -16.3%, G9a inh 79.4µM*, HP1b chromo inh 21.6%, BAZ2B block 0.2% and CtBP-E1A inh 0.2.
Screening CCC(CC)c1nnc(NC(=O)CS(=O)(=O)c2ccccc2)s1 returned Six1-Eya2 inh -4.3, JMJD2A Tudor inh -4.1%, G9a inh 10µM*, HP1b chromo inh -37.7%, BAZ2B block -0.3% and CtBP-E1A inh 1.2.
Screening O=C(CSc1ccccc1)Nc1ccc2c(c1)OCO2 returned Six1-Eya2 inh -2.5, JMJD2A Tudor inh 1.4%, G9a inh 3.4%, HP1b chromo inh 12.6%, BAZ2B block 0.3% and CtBP-E1A inh -2.1.
For CCOC(=O)N1CCN(CC(=O)c2ccc(O)cc2O)CC1 the results were Six1-Eya2 inh 2.5, JMJD2A Tudor inh -12.0%, G9a inh inconclusive, HP1b chromo inh 20.1% and BAZ2B block inconclusive.
CCOC(=O)c1c(NC(=O)C2C3C=CC(C3)C2C(=O)O)sc2c1CCCC2 (configuration not stated) was read as Six1-Eya2 inh -7.5, JMJD2A Tudor inh -18.8%, G9a inh -42.7%, HP1b chromo inh 35.3%, BAZ2B block -29.3% and CtBP-E1A inh -5.6.
CN(C)c1ncc(C2=C(Cl)C(=O)C(N3CCCC3)=C(Cl)C2=O)s1 was read as Six1-Eya2 inh inconclusive, JMJD2A Tudor inh 11.2µM*, HP1b chromo inh -83.5% and CtBP-E1A inh -24.2.
For Cc1cccn2c(NC(=O)c3ccccc3F)c(-c3ccccc3)nc12 the results were Six1-Eya2 inh 2.9, JMJD2A Tudor inh -14.4%, G9a inh 22.8%[2.33 µM], HP1b chromo inh 26.3%, BAZ2B block 0.9% and CtBP-E1A inh 6.2.
NC1(C(=O)O)CCCCC1c1ccccc1 (configuration not stated) was read as Six1-Eya2 inh -4.4, JMJD2A Tudor inh 1.41µM*, HP1b chromo inh -2.3% and CtBP-E1A inh -1.7.
For CC1(c2ccccc2)NC(=O)N(CC(=O)Nc2ccc(S(=O)(=O)NC3=NCCCCC3)cc2)C1=O (configuration not stated) the results were Six1-Eya2 inh -0.8, JMJD2A Tudor inh -2.7%, HP1b chromo inh 24.3% and CtBP-E1A inh -16.9.
CCCOc1ccc(C(=O)CCC(=O)OCC(=O)Nc2ccc(OCC)cc2)cc1 was read as G9a inh 2.3%[12.7 µM] and BAZ2B block -4.4%.
Screening Cc1ccc2ncccc2c1 returned Six1-Eya2 inh -2.9, JMJD2A Tudor inh -4.8%, G9a inh 1.3%[0.501 µM], HP1b chromo inh 55.4%, BAZ2B block 24.9% and CtBP-E1A inh 2.5.
`COc1ccc(C(=O)NC(=S)Nc2ccc(N3CCCC3)cc2)cc1` gave Six1-Eya2 inh -20.0, JMJD2A Tudor inh -19.0%, G9a inh inconclusive, HP1b chromo inh -9.7%, BAZ2B block -27.9% and CtBP-E1A inh -13.5.
For COc1ccc(-n2c(N)c(C(=O)NCc3ccco3)sc2=S)cc1 the results were Six1-Eya2 inh -14.9, JMJD2A Tudor inh -26.8%, G9a inh inconclusive, HP1b chromo inh 9.6%, BAZ2B block -5.4% and CtBP-E1A inh -5.9.
NC(=O)c1c(NC(=O)c2noc3c2CCCC3)sc2c1CCCC2 was read as JMJD2A Tudor inh 79.4µM*, G9a inh 1.78µM*, HP1b chromo inh inconclusive and BAZ2B block -5.3%.
Screening O=C(CN1C(=O)C2CCCCN2c2ccc(C(=O)N3CCCC3)cc21)NCc1ccccc1F (configuration not stated) returned JMJD2A Tudor inh -9.9%, G9a inh 4.2%[59 µM], HP1b chromo inh 29.2%[57 µM] and BAZ2B block 1.0%.
O=C(O)c1ccccc1Nc1cccc(OCc2ccc3ccccc3n2)c1 was read as Six1-Eya2 inh 1.5, JMJD2A Tudor inh inconclusive, G9a inh 11.2µM*, HP1b chromo inh -6.2%, BAZ2B block 44.7µM* and CtBP-E1A inh 4.1.
